About 3,500 (1.8%) of roughly 190,000 compounds were called active. The sample as a whole holds a higher share of actives than the screen did. A number with no mark means an inactive call.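 How the source made its calls: active means inhibition above a set limit, 3 SD over mean compound inhibition (cut at about 8.4% in these data); inactive means the rest.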

Broadly, the inhibition is the drop in the measured response relative to a control, in per cent.

This assay can be described thus: inhibitors of the yeast RAM network, primary screen, dse1pr::URA3 reporter, 5-FOA selection (AID 868).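 Further: 0% = DMSO-only wells with no growth and 100% = 10 µM 1-NA-PP1 full growth; inhibition rescues growth on 5-FOA so higher OD means more RAM inhibition.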 To be noted: S. cerevisiae dse1pr::URA3 reporter, 5-FOA growth OD615, 2 d; at 50 µM; stronger effect = higher value; analog-sensitive cbk1-as2 kinase mutant strain.
In the case of `COc1ccc(NC(=O)C2CCCN(S(=O)(=O)c3cccc4cccnc34)C2)cc1OC` (stereo not drawn), the inhibition was -0.46%.
`Cc1ccc(S(=O)(=O)NNC(=O)Nc2cccc3ccccc23)cc1`: the inhibition was 8.69% (active).
Consider `CCC(=O)Nc1sc(C(=O)Nc2ccccc2)c(C)c1C(=O)OC`, for which the inhibition is -0.53%.
The same measure for `NC(N)=Nc1nc2ccc(Br)cc2c(=O)[nH]1`: -0.37%; for `O=C1c2ccccc2C(=O)N1CCC(O)C[N+](=O)[O-]` (stereo not drawn): 1.77%; for `C#CCOCCOCCOCCNc1nc(N2CCN(C(=O)[C@H](C(C)C)n3cc(CCO)nn3)CC2)nc(N2CCN(C(=O)[C@H](C(C)C)n3cc(CCO)nn3)CC2)n1`: 1.36%.
The same measure for `CCOC(=O)C1(CC2CCCCO2)CCN(Cc2nc(-c3cccs3)oc2C)CC1` (stereo not drawn): 0.26%; for `CC1CCN(S(=O)(=O)c2ccc(S(=O)(=O)NCc3cccnc3)cc2)CC1`: 0.4%.
Consider `CCOC(=O)N1CCN(C(=O)c2cc3c(-c4ccc(Cl)cc4)nn(C)c3s2)CC1`, for which the inhibition was -0.35%.
The value for `CC(=O)NC1C(Oc2ccc(C)cc2)OC2COC(c3ccco3)OC2C1O` (stereo not drawn) was 0.78%; that for `COc1ccc(C(=O)C[n+]2ccc(C)cc2)cc1` was 0.48%; that for `CCOC(=O)c1cc2sccc2n1Cc1ccc(C#N)cc1` was 8.47% (active).
For `COc1ccccc1Nc1ncnc2c1oc1ccccc12`, the inhibition is 5%.
Take `CC(C)=C1C2CCC1C1C(=O)N(NC(=O)c3ccco3)C(=O)C21` (stereo not drawn): the inhibition was -1.09%.
The same measure for `O=C(OCN1C(=O)c2ccccc2C1=O)/C(=C\c1ccco1)NC(=O)c1ccccc1`: 1.22%.
The value for `CCOc1ccc(NC(=S)N2CCCCCC2)cc1` was 0.12%.
The same measure for `Nc1ccc(-c2nnc(-c3ccc(-c4ccccc4)cc3)o2)cc1`: 6.59%.
For the compound `CC(C)OCCCNC(=O)c1ccc(C2SCC(=O)N2Cc2ccco2)cc1` (stereo not drawn), the inhibition is 1.08%.
The same measure for `CCC1C/C(=C/c2cccs2)C(=O)/C(=C/c2cccs2)C1` (stereo not drawn): 14.8% (active); for `CC(=O)Nc1ccc(NC(=O)CSCc2cnn(-c3ccccc3)c2-n2cccc2)cc1`: 0.44%.
The value for `Cc1cccc(NC(=S)N2CCCC(c3nc4ccccc4[nH]3)C2)c1` (stereo not drawn) was 1.53%.
The value for `COc1ccc(C(=O)Nc2ccc(S(=O)(=O)Nc3onc(C)c3C)cc2)cc1OC` was 2.49%.
As for `C/C(CCC(=O)OC[C@H]1O[C@H](C#Cc2ccccc2)C=C[C@@H]1Oc1ccc(C)cc1)=N\OC[C@@H](O)[C@H]1O[C@@H]2OC(C)(C)O[C@@H]2[C@H]1O`, the inhibition is 11.1% (active).
The value for `N#C/C(=C(/O)COc1cccc2ccccc12)c1nc2ccccc2[nH]1` was 2.62%; that for `COc1ccc2nc(Nc3nc(-c4cc5ccccc5oc4=O)cs3)sc2c1` was 3.98%.
The same measure for `COc1ccc2c(c1)c(=O)c(C(=O)c1ccc(Cl)cc1)cn2CC(=O)Nc1ccc(F)cc1`: 3.22%.
Consider `COc1ccc(OCCCn2cccc2/C=C2/C(=N)N3OC(C)=CC3=NC2=O)cc1`, for which the inhibition was 12.5% (active).
The same measure for `Cc1cccc(C2=N/C(=C/c3cccs3)C(=O)O2)c1`: 4.44%.
`COCCN1C(=O)N[C@@H](c2ccccc2)C(C(=O)OC)=C1C`: the inhibition is 0.8%.
The value for `Cc1ccc(C(=O)NCCNC(=O)c2ccccc2)cc1` was 0.24%.
Consider `COc1ccc(-c2noc(-c3ccc(C)cc3)n2)cc1`, for which the inhibition was 7.68%.
For the compound `CC1CCCN(CC(O)COCc2ccccc2)C1` (stereo not drawn), the inhibition is 3.48%.
Regarding `Cn1c(=O)c2c(ncn2CCc2ccccc2)n(C)c1=O`, the inhibition was 0.37%.
The value for `O=C(C1=C[C@H](c2ccc(C(F)(F)F)cc2)C[C@H](OCc2ccc(CO)cc2)O1)N1CCN(Cc2ccccc2)CC1` was 2.29%.
The value for `COc1cccc(CN2CCNC(=O)C2CC(=O)N(C)CCc2ccccn2)c1` (stereo not drawn) was 0.39%; that for `COc1ccc(S(=O)(=O)N(C)CC(=O)Nc2ccc3c(c2)OCCO3)cc1OC` was 9.23% (active).
On to `Cc1ccc(NC(=O)Cn2cccc2C2=NC(c3ccccc3)CO2)c(C)c1` (stereo not drawn), for which the inhibition was 0.92%.
On to `Cc1ccc(CN2CCC(N3CCC(C(=O)NCC4CCCO4)CC3)CC2)o1` (stereo not drawn), for which the inhibition was 1.95%.
The same measure for `COc1cc(NC(=S)N2CCCC(C)C2)cc(OC)c1OC` (stereo not drawn): 2.19%.
The same measure for `Cc1c(Nc2cc(N3CCCC(C)C3)c3nonc3c2[N+](=O)[O-])c(=O)n(-c2ccccc2)n1C` (stereo not drawn): 8.7% (active); for `CCC1=C/C(=C\c2ccc3c(c2)OCO3)C(=O)S1`: 5.39%; for `Cc1ccccc1CSCCNC(=O)c1ccc(Cl)c(S(=O)(=O)N2CCOCC2)c1`: 7.41%.
The same measure for `COc1ccc(/C=C2/SC(=O)N(CCCCCC(=O)Nc3ccccc3C(=O)O)C2=S)cc1`: 9.16% (active); for `C(=N\N1CCN(c2ccccn2)CC1)/C1=C(N2CCOCC2)C(=C/c2ccccc2)/CC1`: -0.25%.
On to `CCCC(=O)OCC(=O)Nc1cc(Cl)ccc1[N+](=O)[O-]`, for which the inhibition is 0.82%.
The value for `O=c1c(-c2ccccc2)cnc2n1CCS2` was 0.49%.
The same measure for `CCO/N=C(/C)c1c(O)cc(-c2ccccc2)n(-c2ccccc2)c1=O`: 4.11%; for `COc1ccc(-n2nc3c(c2NC(=O)Cc2cccc(C)c2)CS(=O)C3)cc1` (stereo not drawn): 0.7%.
The same measure for `CCOc1ccc(CN(Cc2ccco2)C(c2cccs2)c2nnnn2C(C)(C)C)cc1` (stereo not drawn): 15.1% (active).
For `Cc1ccc(S(=O)(=O)NCCc2nnc3ccc(SCc4cccnc4)nn23)cc1`, the inhibition was 0.39%.
The same measure for `Cc1cccc(/C(N)=N/OC(=O)c2ccccc2Cl)c1`: -0.84%; for `CC1=C(C(=O)OCc2ccccc2)C(c2ccc(C(F)(F)F)cc2)NC(=O)N1CCCCCC(=O)O` (stereo not drawn): 7.19%; for `CCSc1nc(-c2ccc(OC)cc2)cc(-c2ccc(OC)cc2)c1C#N`: 6.16%.
The same measure for `Cc1cc2ccccc2n1CCNC(=O)COc1ccc2ccccc2c1`: 11.6% (active); for `CN1C(=O)/C(=C/C=C2\SCCN2C)OC1=S`: 2.52%; for `O=C(CN1CCN(Cc2ccc(F)cc2Cl)C1=O)NCc1cccs1`: 0.13%.
With `Cc1cccc(CSc2nnc(C)c(=O)n2N)c1`, the inhibition was 0.13%.
The value for `COc1ccc(C(=O)COC(=O)c2ccc3ccccc3n2)cc1` was -0.53%; that for `CCOc1ccccc1NC(=O)CCc1ccc(C)o1` was 1.75%.
Turning to `CNc1[nH]ncc1[N+](=O)[O-]`, the inhibition is 0.14%.
The same measure for `CC1=C(C(=O)Nc2ccccc2)C(c2ccco2)C(C#N)=C(SCC(N)=O)N1` (stereo not drawn): -0.14%; for `Brc1ccc(C2=CC(c3ccco3)n3ncnc3N2)cc1` (stereo not drawn): 0.23%; for `Nc1ncnc(Nc2cccc(Cl)c2Cl)n1`: 0.27%.
The same measure for `CCNC(=S)N1CCC(c2nc3cc(C)c(C)cc3[nH]2)CC1`: -0.13%; for `c1ccc(-c2csc(N3CCc4ccccc4C3)n2)cc1`: 12% (active).
In the case of `COC(=O)N/N=C/c1ccc(-c2ccc(Cl)c(Cl)c2)o1`, the inhibition is 1.74%.
For `COC(=O)c1ccccc1Sc1c(/C=N/OCc2ccc(Cl)cc2)c(C(F)(F)F)nn1C`, the inhibition was 8.63% (active).
`N#C/C(=C\C1=C(N2CCOCC2)C(=C\c2ccccc2)/CC1)C(=O)Nc1ccccc1F`: the inhibition was 11.8% (active).
For `CCOC(=O)C1CCN(CCC(=O)Nc2cccc(C)c2)CC1`, the inhibition is 0.78%.
On to `CCOC(=O)/C(C#N)=C/c1ccc(N2CCN(Cc3ccccc3)CC2)cc1`, for which the inhibition is -1.52%.
The value for `O=C(c1cccc2ccccc12)N1CCN(c2ccccc2F)CC1` was -0.35%; that for `Cc1cccc(-n2cnc(C(=O)NNC(=S)Nc3ccccc3)c2)n1` was 1.6%.
The value for `Cc1ccccc1C(=O)OC1OC(=O)C(Cl)=C1Nc1ccccc1` (stereo not drawn) was 6.67%; that for `COc1cc(OC)cc(-c2nnc(N(C)C(=O)c3ccncc3)s2)c1` was 0.96%.
The same measure for `COc1ccc(CCN=C2SCC(=O)N2Cc2ccccc2)cc1OC`: 0.24%; for `N/C(=N/O)c1cccn1Cc1ccccc1[N+](=O)[O-]`: 0.13%; for `CCOC(=O)CSc1nnc(-c2cccc(Br)c2)o1`: -0.68%.
As to `O=C(Nc1ccn(Cc2ccccc2F)n1)c1ccc(COc2ccc(Cl)cc2Cl)o1`, the inhibition was 9.18% (active).
The value for `C/C(=N\Nc1nc(N2CCOCC2)nc(N2CCOCC2)n1)c1ccc([N+](=O)[O-])cc1` was 1.78%; that for `O=C(OCc1nnc(-c2ccccc2)o1)c1ccc2c(c1)C(=O)N(CCc1ccccc1)C2=O` was 4.12%.
The value for `COc1ccc(NC(=O)C2CCCN(S(=O)(=O)c3cccc4cccnc34)C2)cc1` (stereo not drawn) was 9.02% (active).
`COC(=O)c1ccccc1NC(=O)Cn1nc(C(F)(F)F)c2c1CCC2`: the inhibition is 5.65%.
The same measure for `O=C(COC(=O)/C=C/c1nc2ccccc2s1)Nc1ccccc1Oc1ccccc1`: 14.3% (active).
The same measure for `O=C(CCC(=O)c1cccs1)NCc1ccccc1`: 1.52%; for `Cc1ccc2nc(COc3ccc(N(C)S(=O)(=O)c4ccccc4)cc3)cc(=O)n2c1`: 2.17%; for `Cc1ccc(C(=O)NC(=S)NCc2cccnc2)cc1`: 5.38%.
The value for `CCC(C(=O)OCC(=O)Nc1c(Cl)cc(Cl)cc1Cl)c1ccccc1` (stereo not drawn) was 12.2% (active).
On to `CN(C)c1nnnn1-c1ccc(Cl)cc1`, for which the inhibition is -0.37%.
Regarding `Cc1nn(-c2ccccc2)c(C)c1/C=N/NC(=O)CSc1nc2ccccc2c(=O)n1-c1ccccc1`, the inhibition is 2.56%.
On to `Cc1cccc(Cn2c(SCCO)nc3c2c(=O)n(C)c(=O)n3C)c1`, for which the inhibition is 0.88%.
The value for `CN(C)S(=O)(=O)c1cccc(NC(=O)COC(=O)C2(c3ccccc3F)CCCC2)c1` was 15.4% (active); that for `CCCCNC(=O)CSc1nc2ccc(NC(=O)CSc3nnc(N)s3)cc2s1` was 2.71%.
Turning to `CC(=O)Nc1ccc(Sc2ccccc2C(=O)N2CCCC2)cn1`, the inhibition is 1.82%.

(Values after PubChem BioAssay AID868 (SRMLSC, 2007).)
